# Records with an inconclusive call do not appear. Active and inactive are the calls of the source. How the source made its calls: active means hit-call score of the fitted dose curve at least 0.9, where 1 is the maximum; inconclusive means response in the unintended direction; inactive means score below 0.9.
# Target: human Vitamin D Receptor (VDR), VDR (gene 7421) (UniProt P11473)
# Assay: ATG_VDR_TRANS: Attagene TRANS-FACTORIAL HepG2 Assay for human Vitamin D Receptor (VDR) (AID 2283022)
# Outline: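 Transactivation by an exogenous VDR-Gal4 chimera in transiently transfected HepG2 cells was measured as reporter transcript level 24 hours after chemical treatment. RT-PCR products were analysed by capillary electrophoresis and fitted in the positive direction relative to DMSO.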
# human Vitamin D Receptor (VDR), VDR (gene 7421), sequence (P11473 whole entry, looked up): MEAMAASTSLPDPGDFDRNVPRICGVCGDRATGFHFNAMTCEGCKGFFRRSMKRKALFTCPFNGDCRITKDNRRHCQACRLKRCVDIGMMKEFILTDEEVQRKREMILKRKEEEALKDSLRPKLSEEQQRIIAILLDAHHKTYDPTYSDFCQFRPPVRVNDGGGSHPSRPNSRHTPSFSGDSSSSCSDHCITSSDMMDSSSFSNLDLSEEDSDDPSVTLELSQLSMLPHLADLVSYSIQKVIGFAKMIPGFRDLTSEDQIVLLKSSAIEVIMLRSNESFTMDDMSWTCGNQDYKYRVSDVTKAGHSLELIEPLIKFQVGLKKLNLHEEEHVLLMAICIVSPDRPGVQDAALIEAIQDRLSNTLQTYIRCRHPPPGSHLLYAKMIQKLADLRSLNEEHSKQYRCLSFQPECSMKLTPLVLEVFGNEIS
Structure (SMILES),outcome,AC50
CC1=Nc2ccc3ccccc3c2C1(C)C,inactive,–
CC(=O)C=CC1C(C)=CCC(C)C1(C)C (centres undefined),inactive,–
COC(=O)c1c(C)cc(O)c(C)c1O,inactive,–
O=C1c2cccc(O)c2C(=O)c2c(O)cc(CO)cc21,inactive,–
CCc1c(C(=O)O)c(=O)cnn1-c1ccc(Cl)cc1,inactive,–
C=C[Si](C)(C)O[Si](C)(C)C=C,inactive,–
O=c1n(CCO)c(=O)n(CCO)c(=O)n1CCO,inactive,–
CC(=O)Nc1ccc2c(c1)Cc1cc(NC(C)=O)ccc1-2,inactive,–
CC(=O)NS(=O)(=O)c1ccc(N)cc1,inactive,–
CCC(Cc1ccccc1)(C(=O)c1ccc(N2CCOCC2)cc1)N(C)C (centres undefined),inactive,–
CC(=O)c1ccc2c(c1)CCCC2,inactive,–
Cn1c(=O)[nH]c2ncn(C)c2c1=O,inactive,–
Nc1nc2ccccc2[nH]1,inactive,–
O=c1cc(-c2ccccc2)oc2ccccc12,inactive,–
CC1(C)O[C@@H]2C[C@H]3[C@@H]4C[C@H](F)C5=CC(=O)C=C[C@]5(C)[C@@]4(F)[C@@H](O)C[C@]3(C)[C@]2(C(=O)CO)O1,inactive,–
ON(Cc1ccccc1)Cc1ccccc1,inactive,–
C1=Cc2ccccc2C1,inactive,–

Structure (SMILES),outcome,AC50
COc1c2ccoc2cc2oc(=O)ccc12,inactive,–
CCOc1ccc(N)c([N+](=O)[O-])c1,inactive,–
CC(C)(C)c1ccc(OC(=O)c2ccccc2O)cc1,inactive,–
Cc1ccc2c(c1)C(=O)c1ccccc1C2=O,inactive,–
O=CN1CCCCC1,inactive,–
CCc1nccnc1C,inactive,–
CCCC(C)CCC(C)=O (centres undefined),inactive,–
CC(C)C1=CC2=CC[C@@H]3[C@](C)(CCC[C@@]3(C)C(=O)O)[C@H]2CC1,inactive,–
CCCCC(CC)CCC(CC(C)C)OS(=O)(=O)O (centres undefined),inactive,–
CCCOCCOCCOCCO,inactive,–
CCOC(=O)N1CCC(=C2c3ccc(Cl)cc3CCc3cccnc32)CC1,inactive,–
CC(CC=O)c1ccccc1 (centres undefined),inactive,–
CC=C1CC2C=CC1C2 (centres undefined),inactive,–
C=C(C)C(=O)OCCOc1ccccc1,inactive,–
CCOC(=O)Cc1cccc2ccccc12,inactive,–
CCN(CC#N)c1cccc(C)c1,inactive,–
CN(C)c1ccc(C(=N)c2ccc(N(C)C)cc2)cc1,–,156 µM (active)

# — PubChem BioAssay (EPA / NIEHS)
